From ChEMBL document CHEMBL3988442, “University of Dundee, Small-Polar-MMV Screening Library” (2021)
Among all 85,000 compounds or so, about 440 (0.52%) showed an effect of 50% or more. Many of the other results were omitted from the sample, so strong results are more common in it than they were.

Test: In vitro enzyme assay to detect hydrolysis of chlorophenol red-beta-D-[…] directly proportional to the number of Toxoplasma stably expressing beta-galactosidase
Type: functional, organism-based, Toxoplasma gondii
Parameters: scale not given: in the data most compounds retested in dose-response had high values

Row | Compound | Percent Effect (50 µM) [%] | Percent Effect (10 µM) [%]
1 | CC(C)C1=NOC2(CCN(Cc3c[nH]c4ccccc34)CC2)C1 | – | 33.52
2 | CC(C)COC1CCN(S(=O)(=O)Cc2cccc(F)c2)CC1 | – | 8.24
3 | O[C@@H]1CN(c2nc3ccccc3o2)CC[C@H]1c1ccc2c(c1)OCO2 | – | 30.32
4 | CCC(CNc1ncnc2oc(C)nc12)Cc1ccccc1 (configuration not stated) | – | -4.784
5 | COC1CCN(CC(=O)Nc2ccc(C(N)=O)cc2)C1 (configuration not stated) | -13.26 | –
6 | CNc1ncc2c(n1)CN(C1CCCC1)C2=O | – | 52.32
7 | NCCC(=O)N1CCCC1Cc1cccc(F)c1 (configuration not stated) | -2.968 | –
8 | CC(C)CC(=O)N1CC[C@H]2N(C)CC[C@@]2(C(=O)Nc2ccccc2)CC1.O=C(O)C(F)(F)F | – | 95.11
9 | CC(=O)NCc1ccc(C(C)=O)s1 | 3.848 | –
10 | CCCn1ccc(NC(=O)NC(C)C)n1 | -36 | –
11 | CCc1nc2ccccc2c(=O)n1CC1(O)CCN(C(=O)C2CC2)CC1.Cl | – | 0.3648
12 | NCc1ccc(CN2CCCCC2)cc1 | 0.9541 | –
13 | CN(C)S(=O)(=O)NCC(O)c1cccc(C(F)(F)F)c1 (configuration not stated) | 2.973 | –
14 | c1cnc(-c2nn3c(CN4CCOCC4)nnc3s2)cn1 | – | 68.89
15 | OC(CNC1CCSCC1)c1cccc(OCc2ccccc2)c1 (configuration not stated) | – | 40.53
16 | CC(O)CN(CCN)C(=O)OC(C)(C)C (configuration not stated) | -7.411 | –
17 | CN(CCC(N)=O)Cc1ccc(Cl)s1 | -3.537 | –
18 | N[C@@H]1CCCc2c(F)cc(F)cc21 | 13.09 | –
19 | Cc1cc(C)n(CC2CCCN2CCS(C)(=O)=O)n1 (configuration not stated) | – | -2.075
20 | COc1ccccc1C(=O)N1CCN(C2CC2)C(=O)C1 | -3.275 | –
21 | CC(=O)Nc1cc(C2CC2)nn1-c1nc(C)c(C)c(=O)[nH]1 | – | -13.24
22 | CC(C)Nc1cc(-c2c[nH]nc2C2CCN(C(=O)C3CC3)C2)ccn1 (configuration not stated) | – | 77.26
23 | O=C1CCc2ccccc2N1Cc1ncccn1 | 0.3291 | –
24 | CN(Cc1ccccn1)Cc1csnn1 | 13.21 | –
25 | OC[C@@H]1CCCN1Cc1ccc(F)c2cccnc12 | 78.15 | –

Row | Compound | Percent Effect (50 µM) [%] | Percent Effect (10 µM) [%]
26 | Cc1cc(CN)nc(N(C)C)n1 | 87.02 | –
27 | Cc1[nH]/c(=N\C(=O)c2csc(NC3CCCC3)n2)sc1C | – | 89.34
28 | CCOC(=O)N1CCN(C(=O)c2onc(C)c2Cl)CC1 | 1.461 | –
29 | CCNc1ncc2c(n1)CN(c1ccc(C)c(C)c1)C2=O | – | 51.11
30 | Cc1ncc(CNC(C)(C)CO)c2cc(C(=O)c3ccc(Br)cc3)oc12 | – | 20.02
31 | O[C@@H]1CN(c2nc3ccccc3s2)CC[C@H]1c1ccc2c(c1)OCO2 | – | 53.23
32 | Cc1c[nH]nc1C1CCN(C(=O)C2CCOCC2)C1 (configuration not stated) | – | 9.496
33 | NCCCc1nc(-c2ccncc2)cs1 | -3.15 | –
34 | CCN(CC)CCCNCC1CCOC(C)(C)C1 (configuration not stated) | – | 1.68
35 | C[C@@H]1CN(C2CCN(c3ccccc3F)CC2)C[C@]1(C)O | – | 12.36
36 | O=C1NCCOc2ccc(Br)cc21 | -18.86 | –
37 | CCN(CC(C)C#N)C(=O)c1sccc1C (configuration not stated) | 16.85 | –
38 | NC1CCN(C(=O)C2CCCC2)C1 (configuration not stated) | 2.86 | –
39 | COc1cccc(COCC(=O)N2CCCC(n3cncn3)C2)c1 (configuration not stated) | – | 5.194
40 | CCOC(=O)N1CCN(C(=O)c2ccco2)CC1 | 9.256 | –
41 | O=C(CNC(=O)c1cccs1)c1ccccc1 | -23.7 | –
42 | CCCn1ncc(-c2ccnc(N[C@@H]3C[C@@H]4CC[C@H]3C4)n2)c1C | – | 55.29
43 | CCCNC(=O)CCNC(=O)Nc1cc(C)cc(C)n1 | 12.25 | –
44 | CC(C)(C)c1cn2c(n1)C(CNCc1ccccn1)CCC2 (configuration not stated) | – | 84.2
45 | Cc1noc(C)c1C(=O)NC1CCN(CC2CC2)CC1 | -0.3877 | –
46 | Cn1nc2c(cc1=O)CN(c1ncnc3ccsc13)CC2 | – | 82.27
47 | CCn1nc(C)c2nc(C(C)C)nc(NCCc3ccc(O)cc3)c21 | – | 48.01
48 | COc1cccc(NC(=O)Nc2ccc3c(c2)CC(=O)N3)c1 | – | 14.2
49 | Cc1ncc(CN2CCCC2)c2cc(C(=O)c3ccc(Br)cc3)oc12.Cl | – | 24.27
50 | CCn1nc(C)c2nc(C)nc(NCCc3ccc(C)cc3)c21 | – | 34

Row | Compound | Percent Effect (50 µM) [%] | Percent Effect (10 µM) [%]
51 | CNc1nc(C(=O)N[C@@H]2CC[C@@H](N)C2)cs1 | 18.65 | –
52 | C=C/C=c1\c(=C/C)oc2c(NCc3ccccc3)ncnc12 | – | 26.91
53 | OC[C@H]1CCCN1c1nccc(-c2c[nH]nc2C2CCCCC2)n1 | – | 54.25
54 | CCCn1ncc(-c2ccnc(NC3CCSC3)n2)c1C (configuration not stated) | – | 16.2
55 | CN(C)S(=O)(=O)c1ccc(-c2nc(C#N)c(NC3CCCCC3)o2)o1 | – | 3.806
56 | Oc1cc(C2CCCCN2Cc2cccs2)nc(-c2ccncc2)n1 (configuration not stated) | – | -14.06
57 | CCCc1nnc(NCc2cccnc2)o1 | -5.41 | –
58 | CC(C)c1nccc(C2(c3ccccc3Cl)CCNCC2)n1 | – | 24.49
59 | O=C(c1ccc(-c2ccc(O)nc2)s1)N1CCCCC1 | – | 53
60 | OC(CNC1CCOCC1)c1cccc(OCc2ccccc2)c1 (configuration not stated) | – | 6.488
61 | CCc1nnc(Nc2cc(C)nc(C3CCN(c4ncccn4)C3)n2)s1 (configuration not stated) | – | 8.527
62 | CC[C@H](N)C(=O)N(C)Cc1cccc(OC(F)(F)F)c1 | 4.147 | –
63 | CC(C)OCCOCC(O)CN(C)Cc1cccnc1 (configuration not stated) | -1.887 | –
64 | O=S(=O)(c1ccc2c(c1)CCCN2)N1CCCC1 | 5.041 | –
65 | CN(Cc1noc(C2CC2)n1)C1CCN(Cc2ccccc2C#N)C1 (configuration not stated) | – | 2.644
66 | Cc1nc(C2(O)CCCNCC2)sc1CCOc1ccc(Cl)cc1.Cl (configuration not stated) | – | 66.18
67 | CN(C)S(=O)(=O)CCCN1CCC2(CCCNC2=O)C1 (configuration not stated) | 25.69 | –
68 | O=C(c1ccc2c(c1)OCCCO2)N1CCCC(n2cccn2)C1 (configuration not stated) | – | 55.61
69 | CCSc1cc(C(=O)N2CC[S+]([O-])CC2)ccn1 | 18.59 | –
70 | Cc1noc(C(C)Nc2ccc3c(c2)CCC(=O)N3)n1 (configuration not stated) | -14.26 | –
71 | NCC1(NS(=O)(=O)c2cccc3nonc23)CCCC1 | -3.738 | –
72 | COc1cccc(-c2noc(C3CCN(Cc4ccccc4F)C3)n2)c1.Cl (configuration not stated) | – | 11.37
73 | CN1C(=O)c2ccc(C(=O)N(Cc3cnn(C)c3)C3CC3)cc2C1=O | – | -5.009
74 | NCc1cc2c([nH]c1=O)CCC2 | 5.937 | –
75 | Cc1ncc(CN2CCOC(c3ccc(-c4ccccc4F)cn3)C2)s1 (configuration not stated) | – | 56.75

Row | Compound | Percent Effect (50 µM) [%] | Percent Effect (10 µM) [%]
76 | COC[C@H]1CCC[C@H]1NC(=O)CCn1cncn1 | 1.07 | –
77 | Cc1cc(C(=O)Nc2cnn(C)c2)on1 | 0.4555 | –
78 | CC(C)NC(=O)C1CN(C(=O)CCc2ccccc2)CC12CCOCC2 (configuration not stated) | – | 56.76
79 | Cc1ccc(-c2cc(C(=O)NCCN3CCOCC3)n[nH]2)s1 | – | 27.02
80 | Cc1ccc(CN2Cc3nnn(C)c3C(COCC(=O)N(C)C)C2)s1.O=C(O)C(F)(F)F (configuration not stated) | – | -13.89
81 | CC(C)CCN1CCN(C(=O)c2nccnc2N)CC1 | 0.2706 | –
82 | CC(C)(CNC(=O)c1c[nH]nn1)c1cccc(F)c1 | -9.623 | –
83 | Fc1ccc(CN2CCn3cc(Cn4cccn4)nc3C2)cc1.O=C(O)C(F)(F)F | – | 6.807
84 | NC(=O)CCSc1nnc(N2CCCC2)n1C1CC1 | 10.69 | –
85 | CCCn1ccnc1CNC(=O)CCNS(C)(=O)=O | -5.274 | –
86 | CC(NC(=O)c1ccc(Cl)cc1)c1nnc(SCC(=O)O)n1C (configuration not stated) | – | 78.32
87 | Cc1ccc(CN2CCC(N)C2=O)cc1 (configuration not stated) | 0.3266 | –
88 | O=C1CNC2(CCCCC2)C(=O)N1 | -1.267 | –
89 | CNCCCOC(C)C | -2.494 | –
90 | CC(=O)Nc1ccc(C(C)N)cc1 (configuration not stated) | -11.91 | –
91 | CC(=O)Nc1ncc(S(=O)(=O)N2CCOCC2)s1 | – | -6.42
92 | CN(C)CCNCC1CCOC(C)(C)C1 (configuration not stated) | – | 12.77
93 | CN(C)CCNC(=O)c1cc(-c2cnc(N3CCCC3)nc2)cn1C.O=C(O)C(F)(F)F | – | 16.58
94 | COc1cccc(NC(=O)CN2CCCNCC2)c1 | -7.679 | –
95 | CC(C)c1ccc(C(CN)N2CCc3sccc3C2)cc1 (configuration not stated) | – | 87.38
96 | CCn1cc(CN(C)S(=O)(=O)c2ccc(C(C)C)cc2)cn1 | – | 71.72
97 | CCS(=O)(=O)CCNC1CCN(c2nc3ccc(Cl)cc3s2)CC1 | – | 6.923
98 | CCOC(=O)c1sc(O)nc1C | -0.2183 | –
99 | Cc1cccc(CNC(=O)C2CCCCC(=O)N2)c1 (configuration not stated) | -7.628 | –
100 | COc1ccc(CCNC(=O)NCCCC(N)=O)cc1 | 98.98 | –

Row | Compound | Percent Effect (50 µM) [%] | Percent Effect (10 µM) [%]
101 | CC(=O)NC(C(=O)N(C)Cc1cccs1)C(C)C (configuration not stated) | 4.166 | –
102 | COc1ccc2[nH]cc(-c3ccnc(NC4CCCC4)n3)c2c1 | – | 56.3
103 | CC(C)(C(=O)N1CC[C@@H](O)C1)c1ccccc1 | -3.951 | –
104 | CC(=O)C1CN(C(=O)OC(C)(C)C)CCO1 (configuration not stated) | -6.486 | –
105 | CN(C)c1ccc(NC(=O)N2CCSCC2)cn1 | -21.27 | –
106 | CN1C(=O)[C@H]2CN(Cc3cccc(Cl)c3F)C[C@H]2C1=O | -8.035 | –
107 | CC1CCC(N2Cc3nc(N)ncc3C2=O)CC1 (configuration not stated) | – | -0.06734
108 | COc1ccc(OCCc2nnc(NC(C)=O)s2)cc1 | – | -4.781
109 | Cc1c(NC(=O)c2ccc(Br)cc2)c(C(=O)N(C)C)nn1C | – | 46.94
110 | CCCC(O)CNS(=O)(=O)c1cc(F)cc(F)c1 (configuration not stated) | -5.662 | –
111 | CN1CCCC1CCSc1nc(N)c(C#N)cc1C#N (configuration not stated) | -0.4089 | –
112 | CCc1ccccc1-n1c(CNC)n[nH]c1=O | 9.34 | –
113 | Cc1cc(C)c(C(=O)NC2CCCc3nc(N(C)C)ncc32)cc1C (configuration not stated) | – | 19.3
114 | Cc1nscc1C(=O)OCCC(=O)NC(C)C | -12.79 | –
115 | COC(=O)c1cnc2[nH]nc(C)c2c1 | 55.45 | –
116 | Cn1ncc2c(NCc3ccccc3CO)ncnc21 | 2.537 | –
117 | Cc1c(-c2nc(-c3cccc(CN4CCOCC4)c3)no2)cnn1C | – | 8.571
118 | O=C(CN1CCCC(c2ccn[nH]2)C1)Nc1nc2c(s1)CCC2 (configuration not stated) | – | 42.36
119 | O=C(C1CC1)N1CCC(Oc2cccnc2)C1 (configuration not stated) | 1.461 | –
120 | O[C@@H]1CN(c2cnc3ccccc3n2)CC[C@H]1c1ccc2c(c1)OCO2 | – | 20.57
121 | CC(C)(C(=O)N1CCOCC1)c1ccccc1 | -4.463 | –
122 | CCOCC(=O)N(Cc1ccc(O)c(OC)c1)C1CC1 | -4.406 | –
